NSD2 HMT inh – blocks human histone methyltransferase NSD2; inhibition, % at 12.5 µM; NSD2 peptide methylation, AlphaScreen, 120 min; O96028; 310,000 compounds, 0.54% hits; in the data active = inhibition above about 50%
F508del corr – CFTR F508del correction in bronchial cells. 350,000 compounds, 0.36% hits. CFBE cells, YFP halide quenching; stimulated with forskolin plus potentiator P3; % fluorescence drop versus neutral controls. activity (quench increase), % at 7.58 µM;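 active = mean added fluorescence quench of at least 8% versus neutral control, with both replicates also reaching 8%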;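 also: cells transiently co-express mutant CFTR-F508del with the halide-sensitive YFP; corrector assay measuring rescue of mutant channel to the surface after 24 h compound exposure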
Casp6 inh – blocks human caspase-6 cleavage activity; AID 686996; purified caspase-6, Z-VEID-R110 cleavage fluorescence; 350,000 compounds, 0.53% hits; P55212; inhibition, % at 12.5 µM;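 active = mean inhibition across replicates at least about 35%, with every replicate also reaching that limit, limit read from the data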;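 also: 0% = median of neutral control wells and 100% = no fluorescence left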
Target sequence (P55212 24-179 limits assumed): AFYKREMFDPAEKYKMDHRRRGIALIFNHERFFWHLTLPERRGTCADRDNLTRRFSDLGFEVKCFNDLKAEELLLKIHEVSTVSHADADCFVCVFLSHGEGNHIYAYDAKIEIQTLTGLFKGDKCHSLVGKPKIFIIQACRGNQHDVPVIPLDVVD
Target sequence (P55212 194-293 limits assumed): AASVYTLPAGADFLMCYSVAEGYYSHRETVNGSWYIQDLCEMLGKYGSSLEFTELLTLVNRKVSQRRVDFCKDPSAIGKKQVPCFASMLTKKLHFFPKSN
HIV Env fusion – inhibitors of HIV Env-mediated cell fusion. HeLa-JRFL Env/CEM21 cell fusion, luciferase. inhibition, % at 12.3 µM. 360,000 compounds, 1.1% hits. AID 651610;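 active = mean replicate inhibition score of at least 50 and every replicate individually at or above 50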;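 also: 0% = plate neutral controls and 100% = maraviroc near 300 nM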
ALR inh – inhibitors of human sulfhydryl oxidase ALR; P55789; purified ALR, DTT oxidation, H2O2 HRP-luminol luminescence; inhibition, % (concentration not given with the values); 290,000 compounds, 3.8% hits;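 active = mean replicate inhibition above about 79%, with every replicate also reaching it, limit read from the data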
Target sequence (P55789 whole entry, looked up): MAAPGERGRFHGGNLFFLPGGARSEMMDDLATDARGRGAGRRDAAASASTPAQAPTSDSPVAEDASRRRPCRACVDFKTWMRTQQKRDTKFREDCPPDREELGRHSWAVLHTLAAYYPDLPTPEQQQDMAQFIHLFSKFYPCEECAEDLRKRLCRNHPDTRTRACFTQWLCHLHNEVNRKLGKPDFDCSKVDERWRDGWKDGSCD
PglD DTNB – blocks C. jejuni PglD acetyltransferase activity. purified PglD enzyme, DTNB colorimetric CoA detection. inhibition, % at 12.5 µM. 360,000 compounds, 0.098% hits; in the data active = inhibition above about 16%, passing the limit was not always enough
Numbers without * were called inactive; / = not tested or not shown; [ ] = remark or other dose. Sampled rows, rich in hits. Any-hit rate of the full collection: about 4.1%.

SMILES	NSD2 HMT inh	F508del corr	Casp6 inh	HIV Env fusion	ALR inh	PglD DTNB
COc1ccc(CCNc2ccc(C(CC(N)=O)NC(=O)Cc3ccc(Br)cc3)cc2[N+](=O)[O-])cc1 (stereo not given)	/	-0.2	-4.7	74.5*	-11.8	8.0
CC(Nc1ccc2c(c1)OCCO2)C(=O)N1c2ccccc2CC1C (stereo not given)	16.9	0.4	-2.0	-1.7	98.5*	/
C[C@@H]1CN([C@@H](C)CO)C(=O)c2cc(NS(=O)(=O)c3ccc(Cl)cc3)ccc2O[C@@H](C)CCCCO[C@H]1CN(C)Cc1ccc2c(c1)OCO2	/	-1.6	0.2	-58.0[16.7 µM]	/	7.5
CO[C@H]1CN(C)C(=O)c2ccc(NC(=O)NC(C)C)cc2OC[C@@H](C)N(CCC(F)(F)F)C[C@H]1C	/	2.2	1.8	-16.7[16.7 µM]	/	1.4
c1cnc2ccc(C(c3nnnn3C3CCCCC3)N3CCCCC3)cc2c1 (stereo not given)	/	/	/	105.3*	-19.4	-2.2
Cc1cc(-c2ccc(Cl)cc2Cl)c(C#N)c(=O)[nH]1	-2.6	0.7	-1.2	-6.7	-1.5	-9.0
COc1cc(/C=N/NC(=O)CCn2nnc3ccccc32)ccc1O	-2.5	-1.0	0.7	-7.0	99.1*	/
COc1cc(/C=N/Nc2nc(=O)[nH]nc2C)ccc1O	-6.8	-1.2	0.8	14.6	99.9*	/
Cc1cc(O)c(C(C[N+](=O)[O-])c2ccc(Cl)cc2)c(=O)o1 (stereo not given)	0.3	/	1.4	/	3.9	2.4
CO[C@H]1CN(C)C(=O)c2cc(NC(=O)C3CCCC3)ccc2OC[C@@H](C)N(C(C)=O)C[C@@H]1C	/	-1.1	/	-13.4[16.7 µM]	/	0.8
CCN(CC)c1ccc(/C=N\N2CCN(Cc3ccc(C)cc3)CC2)cc1	1.2	0.0	1.2	2.8	97.9*	/
Cc1ccc(C2=CSC3=NCCN23)c(C)c1	4.0	/	/	/	-6.6	/
Cc1cnc(NC(=O)c2ccc3c(c2)OCCO3)s1	-0.3	9.0*	36.2*	51.6	/	-0.1
CCCOc1ccc(C(=O)CCCC(=O)c2ccc(OCCC)cc2)cc1	-2.0	8.3*	-0.6	1.0	2.6	-0.9
O=C(Nc1ccc(N2CCOCC2)cc1)Nc1ccc2nsnc2c1	-17.4	2.4	3.3	25.4	86.5*	/
COCCn1c(=S)[nH]c2cc(C(=O)NCC3CCCO3)ccc2c1=O (stereo not given)	1.7	-1.6	-0.8	/	98.3*	/
Cc1onc(-c2ccccc2)c1C(=O)OCCOc1cccc(Cl)c1	-5.8	0.0	-1.4	74.7*	-19.7	5.9
O=C(N/N=C/c1ccc(O)cc1)c1ccc(NC(=O)c2ccccc2Br)cc1	5.9	/	/	/	79.4*	5.0
Cc1[nH]c2ccccc2c1/C=N\NC(=O)c1ccccc1Cl	0.3	-2.0	-1.4	69.8*	/	1.8
COc1ccc2c3c([nH]c2c1)[C@@H](CO)N(Cc1ccc(F)cc1)CC31CN(C(=O)NC(C)C)C1	/	-2.4	/	/	/	/
O=C(CSc1ncc(-c2ccccc2)[nH]1)Nc1ccccc1F	1.0	-0.4	-2.2	-38.2	11.9	/
Cc1ccc(O)c(C2=NCCNC(C(F)(F)F)=C2)c1	4.6	/	/	-162.2	91.2*	0.1
Cc1ccc(CNC(=O)CS(=O)Cc2nc(-c3ccccc3C)oc2C)cc1 (stereo not given)	/	-0.1	-0.3	-19.8	26.3	0.0
O=C(Cc1ccccn1)N1CC(=O)N2[C@@H](CO)[C@H](c3ccc(C#CC4CC4)cc3)[C@@H]2C1	/	0.0	1.5	/	/	/
CCOC(=O)Nc1sc(NS(=O)(=O)c2ccccc2)nc1C	-0.5	/	/	-19.4	97.8*	13.6
SMILES	NSD2 HMT inh	F508del corr	Casp6 inh	HIV Env fusion	ALR inh	PglD DTNB
Nn1c(SCC(=O)Nc2ccc(OC(F)F)cc2)nnc(Cc2ccccc2)c1=O	-1.8	-1.6	3.2	-33.5	97.9*	-7.1
COc1cc(/C=N/Nc2ccc(Cl)c(C(=O)O)c2)ccc1OC(=O)c1cccs1	30.0	0.6	2.9	0.6	97.3*	-0.6
CCOc1cc(/C=C(\C#N)C(=O)NCc2cccnc2)ccc1O	-0.5	0.2	0.3	12.4	88.1*	/
CCOC(=O)C1=CN(Cc2ccco2)S(=O)(=O)NC1c1ccc(C(F)(F)F)cc1 (stereo not given)	/	8.1*	5.0	18.2	/	0.0
O=C(N/N=C/c1ccc([N+](=O)[O-])s1)c1ccccc1	0.6	0.9	4.0	-0.6	-53.2	1.2
CO[C@@H]1CN(C)C(=O)c2ccc(NS(=O)(=O)c3cn(C)cn3)cc2OC[C@H](C)N(C)C[C@@H]1C	/	2.3	3.3	-0.5[16.7 µM]	/	-4.3
COc1ccc(OC)c(C2(O)CSC(=Nc3cccnc3)N2Cc2ccco2)c1 (stereo not given)	4.2	-1.6	4.2	21.6	-16.8	0.9
O=S(=O)(Nc1c(S(=O)(=O)c2ccccc2)c2nc3ccccc3nc2n1C1CCCCC1)c1ccccc1	140.5*	-2.9	41.3*	22.3	-7.9	2.7
CC(NC(=O)CN1c2cccc3cccc(c23)S1(=O)=O)c1ccccc1 (stereo not given)	45.8	-0.1	7.9	/	/	-3.3
C[C@@H]1CCCCO[C@@H](CN(C)C(=O)Nc2ccc(F)cc2)[C@@H](C)CN([C@H](C)CO)C(=O)c2cc(NC(=O)Nc3ccc(F)cc3)ccc2O1	/	1.8	-2.7	16.6[16.7 µM]	/	2.6
CCOC(=O)c1c(N2C(=O)Nc3ccccc3N2O)sc2c1CCCC2	-2.5	/	-0.2	-33.1	92.5*	/
O=C1Nc2cc(Cl)cnc2N2CCCC12 (stereo not given)	/	2.8	39.7*	-17.4	-9.6	/
COC(CNC(=O)[C@H](Cc1ccccc1)N1Cc2ccccc2C1=O)OC	-0.4	8.5*	0.7	-2.0	/	8.4
CN(C(=O)c1ccc(Cl)cc1)c1ccc(OCC(=O)Nc2cc(C(=O)O)ccc2Cl)cc1	7.4	3.0	36.4*	/	/	/
CC(=O)N(Cc1ccc(F)cc1)C1=C(NCCc2ccccc2)C(=O)c2ccccc2C1=O	/	/	/	84.1*	/	-3.3
C[C@@H](NC(=O)C[C@@H]1CC[C@@H](NC(=O)Cc2ccccn2)[C@H](CO)O1)c1ccccc1	/	0.9	3.1	4.4[16.7 µM]	/	-2.4
O=C(/C=C/c1ccccc1)c1ccc2c(c1)OCO2	9.1	-1.3	-1.4	-16.2	97.3*	-10.7
C[C@@H]1CCCCO[C@H](CN(C)S(=O)(=O)c2cccs2)[C@@H](C)CN([C@@H](C)CO)C(=O)c2cc(NC(=O)CCC(F)(F)F)ccc2O1	/	1.2	7.7	-31.6[16.7 µM]	/	0.4
C[C@@H]1CN([C@H](C)CO)C(=O)CCCn2nncc2CO[C@@H]1CN(C)Cc1ccncc1	/	-1.0	/	/	/	/
NS(=O)(=O)c1ccc(N2N=C(c3ccccc3)CC2c2ccccc2)cc1 (stereo not given)	-8.5	/	/	-49.3	-12.3	/
O=C(Nc1cccc(C(=O)N2CCOCC2)c1)c1ccc([N+](=O)[O-])cc1	-4.8	0.7	41.7*	-9.0	-18.2	-8.4
Cc1cccc(-c2ccc([C@@H]3[C@H]4CN(C(=O)CN5CCOCC5)CC(=O)N4[C@H]3CO)cc2)c1	/	0.0	2.0	/	/	/
Oc1ccc(N2CCN(Cc3nc4ccccc4[nH]3)CC2)cc1	-5.4	-0.2	6.5	-2.0	98.7*	-0.2
C[C@H](CO)N1C[C@H](C)[C@@H](CN(C)C(=O)c2cnccn2)Oc2ncc(-c3cccc(C#N)c3)cc2C1=O	/	0.1	/	-15.2[16.7 µM]	/	-1.3

Screening results from PubChem.
